# Shiga inhibitor: inhibitors of Shiga toxin in Vero cells; Vero cells, Shiga toxin protein synthesis inhibition reporter; inhibition, % at 38.7 µM; actives 9.2% (n = 290,000); AID 2315; in the data active means inhibition mostly above about 28%, no sharp cut-off; inactive means mostly below about 43%; further: 0% is about no effect
# Lassa entry inh: blocks Lassa virus binding to or entry into cells; Lassa virus pseudotype entry inhibition, cell reporter; Potency, µM (titrated, usually from 37.9 µM), for the others: at the top dose activity change, negative = inhibition, most hits filed as inhibitors; actives 1.2% (n = 300,000); AID 540256; calls by dose curve; tested in HEK293 cells; further: potency means the concentration at half of the fitted maximal effect; on the % scale 0 is the no-effect control and ±100 the full control effect; nearly all actives have a fitted effect of over 50% in size
# Pf growth 48h: P. falciparum growth inhibition at 48 hours (one generation) | P. falciparum luciferase growth in erythrocytes, 48 h | Potency, µM (titrated, usually from 28.7 µM), without a hit: at the highest dose activity change, negative = inhibition, hits mostly inhibitors | actives 5.9% (n = 310,000); further: potency means the concentration at half of the fitted maximal effect; on the % scale 0 is the no-effect control and ±100 the full control effect
#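 Growth was read as firefly luciferase luminescence after a 48 h, 37 C, 5% CO2 exposure of compounds to reporter-bearing P. falciparum cultures (0.1% parasitemia, 2% hematocrit final) in Albumax-supplemented RPMI 1640.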
# Pf growth 96h: P. falciparum growth inhibition at 96 hour, primary screen for plastid delayed-death inhibitors; P. falciparum luciferase reporter growth, 96 h; actives 6.9% (n = 320,000); Potency, µM (top dose mostly 28.7 µM), for inactives: at the highest dose activity change, negative = inhibition, most hits filed as inhibitors; further: potency means the concentration at half of the fitted maximal effect; on the % scale 0 is the no-effect control and ±100 the full control effect
#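 Plates of compound plus infected erythrocytes (2% hematocrit, 0.05% parasitemia final) incubate 96 hours, 37 C, 5% CO2. Detection reagent added; reduced luminescence from the parasites' luciferase reporter flags inhibition.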
# Cycloheximide cs: counter-screen for Shiga toxin inhibitors: cycloheximide protein synthesis inhibition. max response, %. actives 12% (n = 300,000). cell reporter, cycloheximide protein synthesis inhibition counterscreen; in the data active means max response mostly above about 13%, no sharp cut-off; inactive means mostly below about 14%; further: read at 38.3 µM for the half of the compounds with a filed dose; 0% is about no effect
# MARV entry inh: inhibitors of Marburg virus binding or cell entry | actives 1.8% (n = 300,000) | AID 540276 | Marburg virus pseudotyped entry inhibition, cell reporter | Potency, µM (top dose mostly 37.8 µM), inactives show at the highest dose activity change, negative = inhibition, hits mostly inhibitors; calls by dose curve; tested in HEK293 cells; further: potency means the concentration at half of the fitted maximal effect; on the % scale 0 is the no-effect control and ±100 the full control effect
# * hit, by the source's call; i = inactive; ? = inconclusive; / = no result given; [ ] = remark or other dose. Sampled rows, rich in hits. Any-hit rate of the full collection: about 19%. Unless noted, the call rests on the fitted dose curve; in most records, active means well fitted inhibition curve with a large enough effect; inconclusive means small, poorly fitted or top-dose-only effect, or another doubt; inactive means no such curve, though single readings can be large or run the other way.
SMILES,Shiga inhibitor,Lassa entry inh,Pf growth 48h,Pf growth 96h,Cycloheximide cs,MARV entry inh
COCCCNC(=O)CN1C(=O)CSc2ncccc21,-7,/,7%,2.6µM*,-4,-5%
CCOC(=O)c1oc2cc(O)cc(C)c2c(=O)c1-c1cscn1,2,6%,28%,0%,7,8%
Cc1cnc(CN(C)C(=O)CC2C(=O)NCCN2CCCc2ccccc2)[nH]1 (centres undefined),-29,11%,15%,-4%,10,-1%
Cc1ccc(Oc2ccccc2)c(NC=O)c1,16,-13%,16%,-3%,7,1%
CCCCNC(=S)NNC(=O)c1csc(CC)c1,34*,?,156%,163%,9,-3%
CC(=O)OC(C(=O)NCc1ccc(F)cc1)c1ccccn1 (centres undefined),-7,3%,?,105%,2,4%
CC(C)c1ccc(CNc2cc(N3CCCC3)ccc2[N+](=O)[O-])cc1,-9,-25%,3%,?,14,?
Cc1ccc(C2=CSC3=NCCN23)c(C)c1,-19,0%,?,?,-1,-2%
CC(=O)c1nnn(-c2c(F)cccc2F)c1C,19,/,78%,41%,12*,/
C=CCNC(=O)CSc1nc2cc(C(=O)OCC)ccc2n1CC,-4,-10%,/,10µM*,-2,2%
CCCNC(=O)Nc1ccc2c(c1)N(C)C(=O)c1ccccc1S2,15,?,-11%,/,-3,-3%
O=C(CSc1nnc2ccccn12)NCc1ccc2c(c1)OCO2,10,/,15%,282%,8,/
O=C(O)CCC(=O)Nc1ccccc1N1CCOCC1,-15,10%,3%,7%,-1,5%
COc1ccc(CCC(=O)Nc2ccc(S(=O)(=O)Nc3ncccn3)cc2)cc1,/,/,-8%,-27%,/,/
COc1ccc(-c2[nH]ncc2CN(C)C(C)c2ccon2)c(OC)c1 (centres undefined),14,/,0%,?,-3,/
CN(Cc1ccccc1)S(=O)(=O)c1ccc(Cl)c(C(=O)OCC(N)=O)c1,37*,2%,28%,32%,20*,-1%[46.1 µM]
Cc1ccc(S(=O)(=O)N2[C@@H](c3cccc(Cl)c3)C(C(=O)O)=CC[C@H]2c2ccc3c(c2)OCO3)cc1,/,/,9.3µM*,?,/,/
CCOC(=O)C1CCN(C2=C(NS(=O)(=O)c3ccc(Cl)cc3)C(=O)c3ccccc3C2=O)CC1,11,-17%[46.1 µM],?,?,-3,?
CC(=O)c1ccc(NC(=S)NC(C)CCc2ccccc2)cc1 (centres undefined),-4,/,?,9.3µM*,1,/
CC(C)CN1CCN(CC#Cc2ccccc2)CC1CCO (centres undefined),22,/,28%,12µM*,6,/
Cc1cc(C)c(S(=O)(=O)NNC(=O)C2CCN(Cc3ccccc3)CC2)c(C)c1,-10,-6%,0%,39%,-3,?
COc1ccc(NC(C#N)c2ccc(OC)cc2)cc1 (centres undefined),-7,-7%,/,52%,-1,?
Cc1cccc(C(=O)N/N=C/c2ccccn2)c1,91*,-19%,-60%,-97%,25*,?
S=C(c1ccc(-c2cccc(Cl)c2)o1)N1CCCCC1,55*,?,i,485%,49*,-26%[46.1 µM]
CCn1cc(C(=O)N(CCCN2CCOCC2)Cc2ccco2)c(=O)c2ccc(C)nc21,-7,-6%,-3%,?,1,14%[46.1 µM]
SMILES,Shiga inhibitor,Lassa entry inh,Pf growth 48h,Pf growth 96h,Cycloheximide cs,MARV entry inh
O=C(Cn1cnc2ccccc2c1=O)Nc1ccc2c(c1)OCCO2,90*,0%,99%,-13%,46*,?
CC(CCOC1=NS(=O)(=O)c2ccccc21)NC(=O)C(=O)Nc1ccccc1 (centres undefined),65*,/,65%,67%,29*,/
CCCc1c(O)nc(SCCN(CC)CC)n(C(=O)c2ccccc2)c1=O,-8,5%,?,13µM*,-2,?
CCn1c(C)c(C(C)=O)c(NCc2ccccc2)nc1=S,-9,10%,?,-7%,8,-27%
Cc1cc(C=C2C(=O)c3ccccc3C2=O)c(C)n1-c1ccccc1,118*,?,12%,-33%,51*,6.5µM*
COc1ccccc1Nc1ncc(-c2cccs2)s1,108*,12%,168%,i,40*,-5%
COc1ccc(-c2nnc(Nc3ccc(CC(N)=O)cc3)c3ccccc23)cc1,-5,-16%,?,2%,-1,-21%
COc1ccc(CN(C)c2ncnc3sccc23)c(OC)c1OC,-3,?,13µM*,?,-2,?
COc1cc(/C=N/NC(=O)c2cccc([N+](=O)[O-])c2)ccc1O,21,/,0%,13%,20,/
COc1ccccc1N1CCN(S(=O)(=O)c2ccc(Cl)s2)CC1,27,-4%,-2%,52%,16*,?
Cc1cc(C)cc(OCC(=O)OCCN2C(=O)c3ccccc3C2=O)c1,2,7%,/,-9%,-6,?
COc1ccc(-n2cnc3cc(NCc4ccccn4)ccc32)cc1,43,?,?,?,9,-4%
COc1cc(/C=C2/NC(=O)N(CC(=O)Nc3ccc(C)cc3)C2=O)ccc1Oc1ccc([N+](=O)[O-])cn1,-2,/,6%,15%,1,/
FC(F)(F)c1cccc(N2CCc3cn[nH]c32)c1,32*,19%,37%,29%,23*,12%
Nc1ccc(Cc2ccc(N)cc2)cc1,/,1%,/,/,/,17%
CCCC(C)NC(=O)C1CC(=O)N(CCc2ccc(F)cc2)C1 (centres undefined),37,/,0%,0.93µM*,2,/
COc1ccc(C2C3=C(CC(C)(C)CC3=O)Oc3ncn(CCCn4ccnc4)c(=N)c32)cc1 (centres undefined),-10,-5%,9.3µM*,5.2µM*,2,?
CC(C)C(=O)N1CCN(c2ccc([N+](=O)[O-])c(NC(C)c3ccccc3)c2)CC1 (centres undefined),-5,?,9.3µM*,-18%,1,?
CC(C)Cc1cc(C(=O)N2CCN(C(c3ccccc3)c3ccccc3)CC2)no1,-10,/,/,-1%,-2,-1%
CCCCC(CC)COC1(c2ccccc2)OC(=O)c2ccccc21 (centres undefined),23,26%[14.3 µM],9.3µM*,8.3µM*,0,1%
O=C(c1cc2ccccc2oc1=O)N(Cc1ccco1)Cc1cccs1,20,3%,-2%,3%,17*,?
O=C(NC1CCCN(Cc2ccc(Cl)cc2)C1)c1ccoc1 (centres undefined),-5,6%[46.1 µM],8%,?,0,-7%[46.1 µM]

# Screens deposited in PubChem BioAssay by National Center for Advancing Translational Sciences (NCATS).
